Consider 8 compounds from PubChem BioAssay (NCATS).

The nature of experiment [1]: Quantitative High-Throughput drug screen in 47 multiple myeloma cell lines against the NCATS MIPE library collection: KMS28BM_JCRB cell viability assay (AID 1919874). Also: nearly all actives have a fitted effect of over 35% in size. Also: potency is read from the fitted curve at half-maximal effect. Conditions: CellTiter-Glo ATP, 48 h; series mostly up to 45.8 µM. Summed up:
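Myeloma cells (500/well) treated with MIPE 4.0 compounds for 48 h at 37 °C, 5% CO2. Viability read as ATP via CellTiter-Glo luminescence after 5 min at RT; DMSO-only wells = 100%, media-only = 0% viability.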
For orientation: In ATP-based viability assays light output follows the ATP content of the culture.

Experiment [2] is described as follows: qHTS drug screen for cell cycle checkpoint inhibitors in PARPi-resistant BRCA-mutant ovarian cancer cell lines. (AID 1963452; calls by dose curve). The note with it: PEO1/OlaR viability, CellTiter-Glo luminescence, 96 h, stronger effect = lower value. In short, it runs like this:
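PEO1, PEO4 and PEO1/OlaR ovarian cancer cells, 600 per well, exposed 96 h at 37C to a dilution series. Viability read by CellTiter-Glo luminescence, normalized to DMSO and empty wells; activity summarized as Z-AUC.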
In general terms: Quantitative high-throughput screening tests each substance at several concentrations.

Experiment [3] in a line: qHTS for identification of novel therapeutic agents for treatment of microphthalmiaassociated transcription factor (MiT) renal cell carcinoma (RCC) (AID 1963991; calls by dose curve; also: potency is read from the fitted curve at half-maximal effect). Conditions: CellTiter-Glo, 48 h; for z-score: stronger effect = lower value. In short, it runs like this:
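Viability of three TFE3-fusion renal carcinoma lines measured by CellTiter-Glo after 48 h treatment with each of 1912 compounds at 11 concentrations. Responses scaled between DMSO (100%) and empty wells (0%) before curve fitting.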

Setting [4] is: measured here: PEO1 parental Z-AUC.
The mark [5] stands for this setting: TFE3-RCC UOK109 viability, measured here: UOK109 Z-AUC.
Setting [6] is: TFE3-RCC viability, measured here: UOK124 Z-AUC.
Where [7] appears, read: TFE3-RCC viability, measured here: UOK145 Z-AUC.

Molecules are shown by their SMILES. Results filed as inconclusive are left out. The source made the active and inactive calls. Unless noted, calls follow the shape of the dose curve; as a rule, active = well fitted cell-killing curve with a large enough effect; inconclusive = small, poorly fitted or top-dose-only effect, or effect the other way; inactive = no such curve, though single readings can be large or run the other way.

Regarding `CCN(C(=O)c1c(O)c2c(Cl)cccc2n(C)c1=O)c1ccccc1`, the Potency result in experiment [1] was “inactive”. Besides, the Z-AUC in experiment [2] was -0.417 (inactive); in experiment [2] (setting [4]) it was -0.714; in experiment [2] (measured here: PEO4 Z-AUC) it was -1.09. For the same compound, the z-score in experiment [3] (setting [5]) was 0.408; in experiment [3] (setting [6]) it was 0.904; in experiment [3] (setting [7]), 0.468.

`CC(C(C)N1CC(=O)NC(=O)C1)N1CC(=O)NC(=O)C1` (centres undefined): the Potency result in experiment [1] is “inactive”. Moreover, the Z-AUC in experiment [2] is 0.386 (inactive); in experiment [2] (setting [4]), 0.374; in experiment [2] (measured here: PEO4 Z-AUC), 0.397. Moreover, the z-score in experiment [3] (setting [5]) is -0.243; in experiment [3] (setting [6]), -1.76; in experiment [3] (setting [7]), -0.193.

`CC(C)C[C@H](NC(=O)CNC(=O)c1cc(Cl)ccc1Cl)B1OC(=O)CC(CC(=O)O)(C(=O)O)O1` (some centres undefined): the Potency was 52.6 nM (active) in experiment [1] and 83.3 nM (active) in experiment [3] (TFE3-RCC UOK109 viability, active = Z-AUC below -0.8 in all three lines). Moreover, the results for the z-score in experiment [3] (setting [5]), in experiment [3] (setting [6]) and in experiment [3] (setting [7]) were -1.14, -3.62 and -2.91, respectively.

`CC[C@H](CC[C@@H](C)[C@H]1CC[C@H]2[C@@H]3CC=C4C[C@@H](O)CC[C@]4(C)[C@@H]3CC[C@]12C)C(C)C`: the Potency result in experiment [1] was “inactive”. Further, the z-score is 0.368 in experiment [3] (setting [5]), 0.916 in experiment [3] (setting [6]) and 0.197 in experiment [3] (setting [7]).

With `CC(C)OC(=O)[C@H](C)N[P@](=O)(OC[C@H]1O[C@@H](n2ccc(=O)[nH]c2=O)[C@](C)(F)[C@H]1O)Oc1ccccc1`, in experiment [1], the Potency result was “inactive”. Besides, the z-score in experiment [3] (setting [5]) was 0.488; in experiment [3] (setting [6]), 1.3; in experiment [3] (setting [7]), 0.519.

For the compound `CCN1CCN(C(=O)N[C@H](C(=O)N[C@@H]2C(=O)N3C(C(=O)O)=C(CSc4nnnn4C)CS[C@@H]23)c2ccc(O)cc2)C(=O)C1=O`, the Potency result in experiment [1] is “inactive”. The z-score is 3.06 in experiment [3] (setting [5]), 1.43 in experiment [3] (setting [6]) and 2.48 in experiment [3] (setting [7]).

As to `O=C(c1ccc(F)cc1)N1CCC[C@H](c2nc(-c3ccc(F)cc3)no2)C1`, the Potency entry in experiment [1] was “inactive”. The z-score in experiment [3] (setting [5]) turned out to be 1.39; in experiment [3] (setting [6]), 0.757; in experiment [3] (setting [7]), 0.391.

In the case of `C[C@H](O)[C@@H]1C(=O)N2C(C(=O)O)=C(S[C@@H]3CN[C@H](CNS(N)(=O)=O)C3)[C@@H](C)[C@@H]12`, the Potency entry in experiment [1] is “inactive”. Besides, the z-score in experiment [3] (setting [5]) is -0.714; in experiment [3] (setting [6]) it was 0.967; in experiment [3] (setting [7]), -1.41.
